# TDP1 cell CPT = DT40-hTDP1 cell growth loss with CPT | AID 686979 | chicken DT40 Tdp1-/-;hTDP1 cells + 20 nM CPT, ATP luminescence, 48 h | 420,000 compounds, 12% hits | Potency, µM (doses to about 46.2 µM), usual class: inhibitors; further: nearly all actives have a fitted effect of over 55% in size
#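 Chicken DT40 Tdp1-/- cells stably complemented with human TDP1 were seeded at 400 cells/well in medium containing 20 nM camptothecin, exposed to pin-transferred compounds, and grown at 37 °C for at least 48 hr. Viability was read as ATP luminescence.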
# KB-3-1 cytotox = KB-3-1 parental cell cytotoxicity | KB-3-1 viability, CellTiter-Glo ATP luminescence, 72 h | Potency, µM (top dose mostly 46.1 µM), hits mostly cytotoxic | 400,000 compounds, 1.4% hits; further: nearly all actives have a fitted effect of over 60% in size
#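 Luminescent ATP read-out (CellTiter-Glo) measures survival of drug-naive KB-3-1 cells after 72 h compound exposure at 37 °C. Titration series was screened from lowest to highest concentration, with DMSO vehicle plates as background controls.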
# HT1080NT lethal = kills 2HG-producing HT-1080-NT fibrosarcoma cells; HT-1080-NT fibrosarcoma viability, CellTiter-Glo ATP luminescence, 48 h; Potency, µM (series often up to 46.1 µM), usual class: cytotoxic; 360,000 compounds, 1.6% hits; AID 686970;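 further: NT is the 2HG producing partner of a matched IDH1 knockdown line; nearly all actives have a fitted effect of over 55% in size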
#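 Viability of the 2HG-overproducing fibrosarcoma line after 48 hours of compound exposure at 37 degrees C was determined by luminescence with CellTiter-Glo, and concentration-effect curves were then fitted and categorized.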
# DT40 TDP1 no CPT = qHTS for Inhibitors of human tyrosyl-DNA phosphodiesterase 1 (TDP1): qHTS in cells in absence of CPT; 420,000 compounds, 15% hits; DT40 Tdp1-/- hTDP1 cells, no CPT, ATP luminescence, 48 h; Potency, µM (highest dose often 46.2 µM), most hits filed as inhibitors; further: nearly all actives have a fitted effect of over 55% in size
#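 Camptothecin absent (DMSO only). Human TDP1-complemented DT40 knockout cells, 400 cells/well, 37 °C for minimum 48 hr; ATP measured via CellTiter-Glo, 30 min dark incubation, luminescence.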
# HT1080 IDH1KD tx = kills HT-1080 cells with IDH1 knockdown. HT-1080 IDH1 knockdown viability, ATP luminescence, 48 h. Potency, µM (doses to about 46.1 µM), usual class: cytotoxic. 360,000 compounds, 2% hits
#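 Assay cells: HT-1080 with IDH1 knockdown, 750 per well, RPMI/5% FBS. Exposure: 48 h at 37 °C following 2 h pre-incubation. Read: CellTiter-Glo luminescence; fitted concentration-response, curve class assigned.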
# KB-V1 cytotox = kills drug-selected multidrug resistant KB-V1 cells | KB-V1 MDR cells viability, CellTiter-Glo, 72 h | Potency, µM (titrated, usually from 46.1 µM), hits mostly cytotoxic | 400,000 compounds, 3.4% hits | AID 1347076; further: nearly all actives have a fitted effect of over 60% in size
#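 Drug-selected KB-V1 cells, grown in DMEM lacking phenol red with 10% FBS, receive compound titrations; after three days at 37 degrees C, surviving cell ATP is quantified by CellTiter-Glo luminescence and responses normalized and curve-fitted.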
# Hits are given with their value; – = inactive; ? = inconclusive; · = no result given. Only some compounds are listed: those with a hit (about 19% of all), similar ones and a draw of the others. The call rests on the fitted dose curve; in most records, active means well fitted curve in the direction sought with a large enough effect; inconclusive means small, poorly fitted or top-dose-only effect, or another doubt; inactive means no such curve, though single readings can be large; an effect the other way counts as inactive or inconclusive.
SMILES,TDP1 cell CPT,KB-3-1 cytotox,HT1080NT lethal,DT40 TDP1 no CPT,HT1080 IDH1KD tx,KB-V1 cytotox
CCCCn1nnnc1C1(C)CCC(=O)N1c1ccc(N2CCOCC2)cc1 (centres undefined),–,–,–,–,–,?
C=CCSc1nnc(-c2cc3c(s2)-c2ccccc2CC3)o1,–,–,–,–,–,–
COC(=O)C1CN(C(=O)COc2ccccc2)c2ccccc2O1 (centres undefined),–,–,–,–,–,–
COc1ccc(N2CCN(C(=O)NC34CC5CC(CC(C5)C3)C4)CC2)cc1,?,–,–,23.1µM,–,–
Cc1noc(C)c1C(=O)N1CCC2(CC1)CN(c1ncccn1)C2,–,·,·,–,·,·
O=C(NC(c1ccccc1)C(Cl)(Cl)Cl)c1ccccc1 (centres undefined),21µM,–,–,21µM,–,?
CCc1ccc2[nH]c(O)c(N=NC3=NC(=O)CS3)c2c1,2.59µM,–,–,1.84µM,–,–
CCc1ccccc1OCC(=O)Nc1cccc(S(=O)(=O)N2CCCC2)c1,?,–,–,16.4µM,–,–
CN(C)CCCOc1ccc(C(C)(C)c2ccccc2)cc1,?,?,–,18.4µM,–,–
Cc1nc(C)c(C(=O)N/N=C/c2c[nH]c3ccccc23)s1,?,?,–,?,–,?
O=C(Cn1c(-c2ccccc2)noc1=O)Nc1ccc(N2CCCCCC2)cc1,15.8µM,–,–,17.8µM,?,–
Cc1cccc(CN2CCC(C(=O)Nc3ccc(Oc4cccnc4)cc3)CC2)c1,?,·,–,?,–,·
COC(=O)c1ccc2c(c1)C(C)(C)C(/C=C/c1ccc(O)cc1)=[N+]2C,2.5µM,?,5µM,2.8µM,2.8µM,6.3µM
Cc1cc(C)n2nc(SCC(=O)N(CCC#N)c3ccccc3F)nc2n1,–,–,–,–,–,–
O=C(N/N=C/c1cc(Cl)ccc1O)c1ccc(Br)cc1,5.2µM,?,9.2µM,5.8µM,5.8µM,?
COc1cccc(CNc2nc3cc(-c4cccc(Cl)c4)sc3c(=O)n2C)c1OC,?,15µM,–,?,–,8.2µM
c1ccc(CCNc2c3c(nc4ncnn24)CCC3)cc1,?,–,–,?,–,11.6µM
COc1ccc(CCn2c3c(c(=O)[nH]c2=S)CN(C)CN3)cc1OC,–,·,–,–,–,·
CN(C)c1ccc(CNC(=O)C2Cc3c(-c4cccc(C(N)=O)c4)ccnc3O2)cc1 (centres undefined),?,–,?,23µM,?,–
CCN(CC)S(=O)(=O)c1ccc(S(=O)(=O)N(CC(=O)Nc2ccccc2)Cc2ccco2)cc1,18µM,–,–,?,–,–
CCc1cc(C(=O)Nc2nc(-c3ccccn3)cs2)sc1C,4.6µM,–,–,2.9µM,?,–
CSc1ncccc1C(=O)OCC(=O)c1cc(C)n(C)c1C,–,–,–,–,–,?
Cc1cc(/C=C2/C(=O)NN(c3ccccc3)C2=O)c(C)n1-c1ccc(O)cc1,?,–,–,18.4µM,?,–
COCC(=O)N/N=C/c1ccc(Sc2nc3ccccc3s2)o1,–,–,–,?,–,–
COc1ccc(-c2nc3ccc(Cl)cn3c2Cc2ccsc2)cc1OC,?,–,–,?,–,–
SMILES,TDP1 cell CPT,KB-3-1 cytotox,HT1080NT lethal,DT40 TDP1 no CPT,HT1080 IDH1KD tx,KB-V1 cytotox
Cc1noc(C)c1COc1ccc(C(=O)N2CCN(S(=O)(=O)c3ccc(F)cc3)CC2)cc1,?,–,–,–,–,8.2µM
CCCOC(=O)CC1C(=O)NCCN1C(=O)OC(C)(C)C (centres undefined),–,–,–,–,–,–
O=c1c([N+](=O)[O-])c(N2CCCC2)c2ccccc2n1-c1ccccc1,–,–,–,–,–,–
C(=N\Nc1nc2ccccc2[nH]1)/c1ccc2ncccc2c1,?,1.03µM,0.651µM,0.82µM,0.731µM,?
CN(C)CC/C=C1/c2cc(F)ccc2Sc2ccc(Cl)cc21,?,–,23µM,18µM,16µM,–
O=C(Cn1c(=O)sc2ccccc21)Nc1ccccc1,26µM,–,–,21µM,–,–
O=C(NNC(=O)C12CC3CC(CC(C3)C1)C2)c1ccccc1O,8.2µM,?,–,8.2µM,?,–
COCCNC(=O)CCn1c(=O)c2cc(OC)c(OC)cc2n(CC(=O)Nc2ccc(F)c(Cl)c2)c1=O,–,–,·,–,·,–
O=C1OC(c2ccccc2)=N/C1=C/c1cccc(OC(=O)c2cccs2)c1,–,–,–,–,–,–
